The record followed here is PubChem BioAssay (NCI).

The nature of experiment [1]: NCI Yeast Anticancer Drug Screen. Data for the rad50 strain (AID 155).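 Further: 0% = growth of vehicle-only cultures of the same strain.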 The following applies: S. cerevisiae rad50 strain growth inhibition, hits give high values; at 50.0 µM unless noted. The gist of the method: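 Growth of the mutant yeast was measured after compound exposure and referenced to vehicle-treated cultures.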
A short description of experiment [2]: NCI Yeast Anticancer Drug Screen. Data for the mec2-1 strain (AID 157). The following applies: S. cerevisiae mec2-1 strain, hits give high values; at 50.0 µM unless noted. In a few lines:
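Yeast mec2-1 mutant treated with compound. Readout: growth inhibition vs vehicle controls.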

Experiment [3] is described as follows: NCI Yeast Anticancer Drug Screen. Data for the sgs1 mgt1 strain (AID 161).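 Further: 0% = growth of cultures given vehicle only.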 Particulars: S. cerevisiae sgs1 mgt1 strain, hits give high values; at 50.0 µM unless noted. In a few lines: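 Read-out: growth inhibition vs vehicle controls. Cells: mutant yeast strain deficient in DNA damage repair.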
Experiment [4] can be described thus: NCI Yeast Anticancer Drug Screen. Data for the cln2 rad14 strain (AID 165).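 Further: 0% = growth equal to vehicle treated cultures.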 The following applies: S. cerevisiae cln2 rad14 strain, hits give high values; at 50.0 µM unless noted. The gist of the method: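 cln2 rad14 yeast strain; compound exposure; growth inhibition read vs vehicle controls.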
Experiment [5] in a line: NCI Yeast Anticancer Drug Screen. Data for the bub3 strain (AID 167). The following applies: S. cerevisiae bub3 mutant strain, hits give high values; at 50.0 µM unless noted. The gist of the method:
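Whole-cell yeast assay. The mutant strain was incubated with compounds, and growth inhibition was determined by comparison with vehicle-treated cells.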

Experiment [6] in a line: NCI Yeast Anticancer Drug Screen. Data for the mlh1 rad18 strain (AID 175). The following applies: S. cerevisiae mlh1 rad18 strain growth inhibition, hits give high values; at 50.0 µM unless noted. In a few lines:
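Yeast w/ defined DNA-repair lesions; compound exposure; growth vs vehicle controls → % inhibition.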

About 79,000 compounds went through this panel and 15% of them were active in at least one assay; those are over-represented in the sample as a whole. A number with no mark means an inactive call. Activity calls are given as the source filed them. No stated cut-off is given here; in the data, active means growth inhibition above about 70%; inactive means the rest. Where a SMILES comes first, the peptide text is derived from it.

On to `CCOC(C)C(Nc1ccc(C(=O)O)cc1)C(=O)Nc1ccc(C(=O)O)cc1` (stereo unspecified), for which the growth inhibition was 9.8% in experiment [1]; 2% in experiment [2]; 4.5% in experiment [3]; -29.4% in experiment [4]; -5.6% in experiment [5]; -10.7% in experiment [6].

Regarding `COc1ccc(N=Nc2nc(N)c(C(N)=O)[nH]2)cc1`, the growth inhibition in experiment [1] is -8.65%; in experiment [2] it was -7.55%; in experiment [3] it was -4.75%; in experiment [4], -28.5%; in experiment [5], 5.7%; in experiment [6], -16.6%.

As for `NC(=O)C1CCCN1C(=O)C(N)Cc1ccccc1` (stereo not drawn) (H-Phe-Pro-NH2; configuration not given here), the growth inhibition in experiment [1] was -26.9%; in experiment [2] it was -44.1%; in experiment [3], -21.1%; in experiment [4], 5.7%; in experiment [5] it was 4.7%; in experiment [6] it was -9.05%.

For the molecule `CCN(CC)CCNc1ccc(COC(=O)NC)c2sc3ccccc3c(=O)c12`, the growth inhibition was 3.9% in experiment [1]; -2.4% in experiment [2]; -8.3% in experiment [3]; -12.2% in experiment [4]; -17.4% in experiment [5]; -58.9% in experiment [6].

As to `COc1ccc(CC(C)NN)cc1` (stereo unspecified), the growth inhibition was 93% (active) in experiment [1]; 56.7% in experiment [2]; 50.2% in experiment [3]; 95.7% (active) in experiment [4]; 99.2% (active) in experiment [5]; 98.5% (active) in experiment [6].

Take `Cc1ccc(S(=O)(=O)CBr)cc1`: the growth inhibition in experiment [1] is 5.35%; in experiment [2], 14%; in experiment [3] it was 6.9%; in experiment [4], 3.3%; in experiment [5], 4.6%; in experiment [6], 5.2%.

As for `CC(C)C(=O)Nc1ccc(S(=O)(=O)Nc2ccc(N)cc2O)cc1`, the growth inhibition in experiment [1] is -6.8%; in experiment [2] it was 6.6%; in experiment [3] it was 25.1%; in experiment [4] it was 1.25%; in experiment [5] it was 20.1%; in experiment [6], -0.75%.

With `CCCCCC[N+](C)(C)C`, the growth inhibition was 28% in experiment [1]; -16.3% in experiment [2]; 2.7% in experiment [3]; 6.75% in experiment [4]; 31.3% in experiment [5]; 16.2% in experiment [6].

Take `COc1ccccc1C(=O)N/N=C/c1cccc([N+](=O)[O-])c1`: the growth inhibition in experiment [1] is -2.15%; in experiment [2], 3.1%; in experiment [3], 13.7%; in experiment [4], -11.7%; in experiment [5] it was 29.1%; in experiment [6] it was 4.75%.

As to `CCSCCC#N`, the growth inhibition was 11.2% in experiment [1]; 4.75% in experiment [2]; -13% in experiment [3]; 0.3% in experiment [4]; 8.1% in experiment [5]; -10.2% in experiment [6].

On to `CN1N=C(c2ccncc2)OC1c1cccc(F)c1` (stereo unspecified), for which the growth inhibition was -58% in experiment [1]; -45.4% in experiment [2]; -25.6% in experiment [3]; 6.5% in experiment [4]; 4.9% in experiment [5]; -16% in experiment [6].

`Cc1cc(-c2cccc3ccccc23)[n+]([O-])cc1C`: the growth inhibition is 15.6% in experiment [1]; 1.15% in experiment [2]; 17.2% in experiment [3]; -16.3% in experiment [4]; -24.1% in experiment [5]; 11.8% in experiment [6].

For the molecule `NC(=S)Cc1ccncc1`, the growth inhibition in experiment [1] is 12.8%; in experiment [2], 6.15%; in experiment [3], 3.45%; in experiment [4] it was 1.15%; in experiment [5] it was 5.55%; in experiment [6] it was 2.65%.

Regarding `C/C=C\c1noc2c1C(=O)OC(C)C2` (stereo unspecified), the growth inhibition in experiment [1] was 49.4%; in experiment [2], 23.4%; in experiment [3] it was 40.4%; in experiment [4] it was 14.2%; in experiment [5], 22.4%; in experiment [6] it was 17.6%.

With `N=c1ccccn1C(=O)C1=Cc2cc(Cl)cc(Cl)c2OC1`, the growth inhibition in experiment [1] is -15.6%; in experiment [2] it was 0.75%; in experiment [3], -1.85%; in experiment [4] it was -25.8%; in experiment [5], 7.65%; in experiment [6] it was -2.25%.

Turning to `CCOC(=O)c1[nH]c(C)c(/C=N/O)c1C`, the growth inhibition in experiment [1] is 22.9%; in experiment [2], -1.8%; in experiment [3], 6.65%; in experiment [4] it was 13.6%; in experiment [5], 10.1%; in experiment [6], 15.2%.

As for `COC(=O)C(=O)C(C(=O)C=C(C)C)C(=O)C(=O)Nc1ccc(C)cc1C` (stereo unspecified), the growth inhibition in experiment [1] was -4.9%; in experiment [2], -17.5%; in experiment [3], -3.55%; in experiment [4], 11.2%; in experiment [5], -18.6%; in experiment [6] it was -29.6%.

On to `CC(O)CNC(=O)C(C)(C)O` (stereo unspecified), for which the growth inhibition in experiment [1] is 36%; in experiment [2], 13.6%; in experiment [3] it was 20.7%; in experiment [4], 9.65%; in experiment [5], 21.8%; in experiment [6] it was 18.9%.

For `O=C(O)C1=Cc2ccccc2OC1`, the growth inhibition in experiment [1] was 2.7%; in experiment [2], -19.9%; in experiment [3], -5.55%; in experiment [4], -27.2%; in experiment [5] it was -28.6%; in experiment [6] it was -4.7%.

`CN1OC(=O)OC(C)(c2ccccc2)C1=O` (stereo unspecified): the growth inhibition was 2.9% in experiment [1]; -12.3% in experiment [2]; -2.3% in experiment [3]; 0.25% in experiment [4]; 0.6% in experiment [5]; -0.05% in experiment [6].

Take `COc1ccc(/C=C/C(=O)c2sc(Nc3ccc([N+](=O)[O-])cc3)nc2C)cc1`: the growth inhibition is 39.2% in experiment [1]; 7.45% in experiment [2]; 5.35% in experiment [3]; 36.8% in experiment [4]; 27.5% in experiment [5]; 46.4% in experiment [6].
